Hits are enriched below; roughly 3.1% of the tested compounds scored in any of these assays.
FadD28 FP inh = inhibitors of Mycobacterium tuberculosis FadD28 bisubstrate binding; 360,000 tested, 0.22% active; AID 588549; FadD28 bisubstrate probe binding, fluorescence polarization; inhibition, % at 12.5 µM; in the data active = inhibition above about 8.5%, passing the limit was not always enough
3CLpro inhibitor = SARS-CoV 3CLpro protease inhibition; P0C6X7; recombinant SARS-CoV 3CLpro, quenched FRET peptide cleavage; inhibition, % at 6 µM; 290,000 tested, 0.14% active; AID 1706; in the data active = inhibition above about 12%
Mtb FBA inh = inhibits M. tuberculosis FBA enzyme | P9WQA3 | purified M. tuberculosis FBA, fluorescence read-out | inhibition, % at 1 µM | 360,000 tested, 2.3% active | AID 588726
Target sequence (P9WQA3 whole entry, looked up): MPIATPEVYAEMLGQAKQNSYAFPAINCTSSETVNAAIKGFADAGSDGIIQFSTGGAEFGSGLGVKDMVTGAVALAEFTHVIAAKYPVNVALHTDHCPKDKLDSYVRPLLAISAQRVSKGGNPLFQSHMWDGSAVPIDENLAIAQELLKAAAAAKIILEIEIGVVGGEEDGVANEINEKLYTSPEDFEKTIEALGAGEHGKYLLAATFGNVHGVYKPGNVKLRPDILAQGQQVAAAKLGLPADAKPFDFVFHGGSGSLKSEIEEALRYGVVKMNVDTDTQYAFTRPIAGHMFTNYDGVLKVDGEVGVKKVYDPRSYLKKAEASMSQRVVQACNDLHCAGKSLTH
GDH-TPI counter-1 = counter-screen for M. tuberculosis FBA inhibitors: GDH-TPI coupled enzymes; inhibition, % at 4.8 µM; 360,000 tested, 1.2% active; GDH-TPI coupled enzyme counterscreen, NADH absorbance; AID 588335; in the data active = inhibition above about 30%
BioA inh = BioA (M. tuberculosis) enzyme inhibition. inhibition, % at 9.99 µM. 360,000 tested, 0.096% active. purified M. tuberculosis BioA enzyme, plate reader. AID 602481; in the data active = inhibition above about 40%
Mtb FBA confirm = confirmation of M. tuberculosis fructose-bisphosphate aldolase inhibitors; shares compounds with Mtb FBA inh; inhibition, % at 1 µM; 5,600 tested, 78% active; AID 651616; purified M. tuberculosis FBA, fluorescence read-out
GDH-TPI counter-2 = GDH-TPI inhibition counter-screen for FBA inhibitors; shares compounds with Mtb FBA inh; AID 652141; inhibition, % at 1 µM; GDH-TPI coupled enzyme counterscreen, fluorescence; 5,600 tested, 81% active; in the data active = inhibition above about 10%
GDH-TPI DR = counter-screen for M. tuberculosis FBA inhibitors: GDH-TPI dose response | shares compounds with Mtb FBA inh | IC50, µM | GDH-TPI coupled enzyme assay, fluorescence, artifact counterscreen | 170 tested, 79% active; call rule not given here
Each line names hits and unclear results; the compound was inactive in the other large screens (follow-up assays come after a bar, where shown). Cut-off read from the data, not from the text of the source, unless noted: active = inhibition above about 27%; inactive = the rest.

COc1ccc(C2Nc3ccccc3C(=O)N2c2ccccc2)cc1CSc1ccccn1 (configuration not stated)	none
O=C(/C=C/c1ccccc1)NC(=S)NNC(=O)c1cccnc1	none
Cc1cccc(C(=O)c2ccccc2C(=O)O)c1O	none
C#CCSc1nc(C)cc(C(=O)OCC)c1C#N	none (no result: BioA inh)
C[C@H]1CCCCO[C@@H](CN(C)C(=O)Nc2ccc3c(c2)OCO3)[C@@H](C)CN([C@@H](C)CO)C(=O)c2cc(NS(=O)(=O)c3cn(C)cn3)ccc2O1	none (no result: FadD28 FP inh, 3CLpro inhibitor, Mtb FBA inh, GDH-TPI counter-1)
CCc1cc(=O)oc2cc(C)cc(OCC(=O)N3CCC(C(=O)O)CC3)c12	Mtb FBA inh 76.0 | Mtb FBA confirm 120.9 | GDH-TPI counter-2 108.9
ClCCN(CCCl)c1ccc(C=Cc2ccncn2)cc1	none (no result: 3CLpro inhibitor)
O=C(CN1C(=O)/C(=C\c2ccccc2Br)Oc2ccccc21)NCCCN1CCOCC1	Mtb FBA inh 41 | Mtb FBA confirm 58 | GDH-TPI counter-2 53
O=C(C[C@H]1CC[C@@H]2[C@H](COC[C@@H](O)CN2Cc2nccs2)O1)NCc1ccc(Oc2ccccc2)cc1	none (no result: FadD28 FP inh, 3CLpro inhibitor, Mtb FBA inh, GDH-TPI counter-1)
CCN(CC)CCN1C(=O)c2ccccc2NC1c1cc(OC)c(OC)c(OC)c1 (configuration not stated)	Mtb FBA inh 107 | Mtb FBA confirm active | GDH-TPI counter-2 active
Cc1ccc(NC(=O)Cn2nnc(C(=O)NCc3ccco3)c2N)cc1	none
CCCNC(=O)C[C@H]1CC[C@@H]2[C@@H](COc3ccc(NC(=O)Cc4ccccc4)cc3C(=O)N2C)O1	none (no result: FadD28 FP inh, 3CLpro inhibitor, Mtb FBA inh, GDH-TPI counter-1)
COc1ccc(CCn2c(N)c(C(=O)NCc3ccco3)c3nc4ccccc4nc32)cc1	Mtb FBA inh 85 (no result: BioA inh) | Mtb FBA confirm active | GDH-TPI counter-2 198
CCn1c2ccccc2c2cc(/C=N/n3cnnc3)ccc21	Mtb FBA inh 32, GDH-TPI counter-1 46 | Mtb FBA confirm 59 | GDH-TPI counter-2 48
Cn1ccc2c(-c3ccc(C(N)=O)cc3)cc3c(c21)C1CCC3C1 (configuration not stated)	Mtb FBA inh 53.2 (no result: 3CLpro inhibitor, GDH-TPI counter-1) | Mtb FBA confirm 112.5 | GDH-TPI counter-2 103.1
Cc1ccc(N=Cc2ccc(N(C)C)cc2)cc1C	none (no result: BioA inh)
Cc1cc(NC(=O)COc2ccc3c(C)c(C)c(=O)oc3c2)no1	none (no result: 3CLpro inhibitor)
COc1ccc(S(=O)(=O)Nc2nc3ccccc3nc2Nc2cccc(C(=O)O)c2)cc1	FadD28 FP inh inconclusive, Mtb FBA inh 32, GDH-TPI counter-1 38 | Mtb FBA confirm active | GDH-TPI counter-2 active
O=C(O)c1cccc2c1-c1ccc(Cl)cc1C2	none (no result: 3CLpro inhibitor)
CCC(=O)N[C@@H]1CC[C@H](CCNS(=O)(=O)c2ccc(Cl)cc2)O[C@@H]1CO	none (no result: FadD28 FP inh, 3CLpro inhibitor, Mtb FBA inh, GDH-TPI counter-1)
COc1ccc(C2Nc3ccccc3C(=O)N2Cc2ccco2)cc1COc1ccc(NC(C)=O)cc1 (configuration not stated)	Mtb FBA inh 41 | Mtb FBA confirm inactive | GDH-TPI counter-2 inactive
O=C(c1cc(-c2ccco2)nc2ccccc12)N1CCN(Cc2ccccc2)CC1	Mtb FBA inh 50 (no result: 3CLpro inhibitor) | Mtb FBA confirm 138 | GDH-TPI counter-2 148
CCC(=O)Nc1nnc(/C=C/c2ccccc2)s1	Mtb FBA inh 32.7, GDH-TPI counter-1 31.0 | Mtb FBA confirm 123.8 | GDH-TPI counter-2 103.2
CCCCN(CCCC)Cc1cc(=O)oc2cc(OC)ccc12	Mtb FBA inh 45 (no result: 3CLpro inhibitor, GDH-TPI counter-1) | Mtb FBA confirm active | GDH-TPI counter-2 active
Cc1c(OCc2nn[nH]n2)ccc2c3c(c(=O)oc12)CCC(C)C3 (configuration not stated)	Mtb FBA inh 107 | Mtb FBA confirm active | GDH-TPI counter-2 155
COc1ccc2c(c1)cc(C(=O)N[C@@H](Cc1ccccc1)C(=O)O)n2C	Mtb FBA inh 92 | Mtb FBA confirm 121 | GDH-TPI counter-2 88
COc1ccc2c(c1)cc(C(=O)N[C@@H](Cc1ccccc1)C(=O)N[C@@H](C)C(=O)O)n2C	Mtb FBA inh 59 | Mtb FBA confirm 31 | GDH-TPI counter-2 inactive | GDH-TPI DR 2.5
COc1ccc(CNC(=O)C2CCN(S(=O)(=O)N3CCCC3)CC2)cc1	none
COc1ccc(-c2ccc(C#N)c(SCC(=O)NC3CC3)n2)cc1OC	Mtb FBA inh 99 (no result: BioA inh) | Mtb FBA confirm 108 | GDH-TPI counter-2 111
C[C@H](CO)N1C[C@H](C)[C@@H](CN(C)S(=O)(=O)c2ccc(F)cc2)Oc2ccc(NS(C)(=O)=O)cc2CC1=O	none (no result: FadD28 FP inh, 3CLpro inhibitor, Mtb FBA inh, GDH-TPI counter-1)
O=C1NC2=C(C(=O)c3ccccc32)C(c2ccccc2)N1 (configuration not stated)	none
O=C(C[C@@H]1CC[C@@H](NC(=O)CN2CCOCC2)[C@@H](CO)O1)NC1CCCCC1	none (no result: FadD28 FP inh, 3CLpro inhibitor, Mtb FBA inh, GDH-TPI counter-1)
Cc1ccc2[nH]c3c(c2c1)CCC3=O	Mtb FBA inh 65 | Mtb FBA confirm active | GDH-TPI counter-2 162
COc1ccc(C(=O)Nc2ccc3c(c2)C(=O)N(C)C[C@H](OC)[C@H](C)CN[C@@H](C)CO3)cc1	none (no result: FadD28 FP inh, 3CLpro inhibitor, Mtb FBA inh, GDH-TPI counter-1)
C/C(N)=C(/C#N)C(=O)COC(=O)c1cccc2ccccc12	Mtb FBA inh 28 | Mtb FBA confirm 73 | GDH-TPI counter-2 55
O=C(NCC(O)CO)c1ccc2[nH]c3ccccc3c2c1 (configuration not stated)	Mtb FBA inh 63 | Mtb FBA confirm 135 | GDH-TPI counter-2 108
C[C@H](CO)N1C[C@H](C)[C@H](CN(C)C(=O)NC2CCCCC2)Oc2ncc(/C=C/c3ccccc3)cc2C1=O	none (no result: FadD28 FP inh, 3CLpro inhibitor, Mtb FBA inh, GDH-TPI counter-1)
Cc1cccc(OCc2nc(C#N)c(NCCN(C)C)o2)c1	none
CCOC(=O)CNC(=O)c1ccc2[nH]c3ccccc3c2c1	Mtb FBA inh 60 (no result: BioA inh) | Mtb FBA confirm inactive | GDH-TPI counter-2 inactive
C[C@H](CO)N1C[C@H](C)[C@H](CN(C)C(=O)NC2CCCC2)Oc2ncc(-c3cccc(C(F)(F)F)c3)cc2C1=O	none (no result: FadD28 FP inh, 3CLpro inhibitor, Mtb FBA inh, GDH-TPI counter-1)
CCCc1cc(=O)oc2cc(C)cc(OCC(=O)N3CCC(C(N)=O)CC3)c12	Mtb FBA inh 39.1 | Mtb FBA confirm 85.5 | GDH-TPI counter-2 80.9
C[C@@H]1CCCCO[C@@H](CN(C)Cc2ccc(C(F)(F)F)cc2)[C@H](C)CN([C@H](C)CO)C(=O)c2cc(NC(=O)Nc3ccc(F)cc3)ccc2O1	none (no result: FadD28 FP inh, 3CLpro inhibitor, Mtb FBA inh, GDH-TPI counter-1)
CS(=O)(=O)c1ccc(Cl)c(C(=O)NC2CCSc3ccccc32)c1 (configuration not stated)	Mtb FBA inh 64 | Mtb FBA confirm inactive | GDH-TPI counter-2 inactive
O=C(c1ccccc1)c1ccc(OCC(O)CN2CCOCC2)cc1 (configuration not stated)	Mtb FBA inh 76 | Mtb FBA confirm inactive | GDH-TPI counter-2 inactive | GDH-TPI DR inactive
N#Cc1cc2ccccc2nc1N	Mtb FBA inh 75 (no result: BioA inh) | Mtb FBA confirm 65 | GDH-TPI counter-2 48
O=C(NCCCN1CCOCC1)c1ccc2c(c1)N(Cc1ccc(F)cc1)CCS2	Mtb FBA inh 94 | Mtb FBA confirm 178 | GDH-TPI counter-2 134
C/C=C/c1ccc2c(c1)[C@@H]1[C@@H](CCN1C(=O)Cc1cccnc1)[C@H](CO)N2C	none (no result: FadD28 FP inh, 3CLpro inhibitor, Mtb FBA inh, GDH-TPI counter-1)
COCCNC(=O)C[C@H]1C[C@@H]2c3cc(NC(=O)C4CCOCC4)ccc3O[C@@H]2[C@@H](CO)O1	none (no result: FadD28 FP inh, 3CLpro inhibitor, Mtb FBA inh, GDH-TPI counter-1)
COc1ccc(CN(C)C[C@@H]2Oc3c(NC(=O)C4CCOCC4)cccc3C(=O)N([C@@H](C)CO)C[C@H]2C)cc1	none (no result: FadD28 FP inh, 3CLpro inhibitor, Mtb FBA inh, GDH-TPI counter-1)
CCCN1C(=O)c2ccccc2NC1c1cc(OC)c(OC)c(OC)c1 (configuration not stated)	Mtb FBA inh 71 | Mtb FBA confirm 137 | GDH-TPI counter-2 114

Screens: PubChem BioAssay, several laboratories
